Experimental data as given in the supplement of paper PMC10849652.
Of roughly 8,800 targets only a part is listed; those with a hit were picked by preference. About 0.5% of all pairs of compound and target were hits. A number with no mark means an inactive call.

Legend:
Test in all cases: log2 fold change, soluble protein after heating vs DMSO (PISA); higher = thermal stabilisation; K562 lysate, 10 uM; active = over 0.2 and 3.5 SD of the protein, either way, in both replicates (recomputed)
[1] = compound: Cc1cn(-c2cc(NC(=O)c3ccc(C)c(Nc4nccc(-c5cccnc5)n4)c3)cc(C(F)(F)F)c2)cn1 [nilotinib]
Outline: (§1)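 A 30 min treatment with 10 μM compound was applied to crude K562 extract at 1 mg/mL protein in PBS pH 7.4 with 1 mM MgCl2. Heating for 3 min spanned 48°C-58°C, after which aliquots were pooled, adjusted to 0.5% NP-40 at 4°C and spun at 21,000xg for 90 min. TMTpro 16plex LC-MS/MS of the supernatant, with channel sums equalised, gave values recorded as log-two fold change in thermal stability against solvent controls, from duplicates.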

[2] = compound: Cc1nc(Nc2n[nH]c3c2CN(C(=O)N[C@H](CN(C)C)c2ccccc2)C3(C)C)c2sccc2n1
Outline: as §1

[3] = compound: Cc1nc(Nc2ncc(C(=O)Nc3c(C)cccc3Cl)s2)cc(N2CCN(CCO)CC2)n1 [dasatinib]
Outline: as §1

[4] = compound: Cc1ncc(-c2ccnc(Nc3ccc(S(C)(=O)=O)cc3)n2)n1C(C)C
Outline: as §1

[5] = compound: Cn1cc(-c2ccc3c(c2)CCN3C(=O)Cc2cccc(C(F)(F)F)c2)c2c(N)ncnc21
Outline: as §1

[6] = compound: Cn1cc(CNCC2CCN(c3ncc(C(=O)NO)cn3)CC2)c2ccccc21 [quisinostat]
Outline: as §1

[7] = compound: Cn1cncc1[C@@](N)(c1ccc(Cl)cc1)c1ccc2c(c1)c(-c1cccc(Cl)c1)cc(=O)n2C [tipifarnib]
Outline: as §1

[8] = compound: NC(=O)Nc1cc(-c2cccc(F)c2)sc1C(=O)N[C@H]1CCCNC1
Outline: as §1

[9] = compound: NC(=O)c1cnc(N[C@@H]2CCCC[C@@H]2N)nc1Nc1cccc(-n2nccn2)c1
Outline: as §1

[10] = compound: NC1(c2ccc(-c3nc4ccn5c(=O)[nH]nc5c4cc3-c3ccccc3)cc2)CCC1
Outline: as §1

[11] = compound: NCC(=O)Nc1ccc(-n2nc(C(F)(F)F)cc2-c2ccc3c(ccc4ccccc43)c2)cc1
Outline: as §1

[12] = compound: O=C(CCCCCCC(=O)Nc1ccccc1)NO [vorinostat]
Outline: as §1

[13] = compound: O=C(O)c1ccc2c(c1)nc(Nc1cccc(Cl)c1)c1ccncc12 [silmitasertib]
Outline: as §1

[14] = compound: O=C1NC(=O)C(c2cnc3ccccn23)=C1c1cn2c3c(cc(F)cc13)CN(C(=O)N1CCCCC1)CC2
Outline: as §1

[15] = compound: c1cn2cc(-c3ccc4cn[nH]c4c3)nc(Nc3ccc(N4CCOCC4)cc3)c2n1 [entospletinib]
Outline: as §1

Chain of UniProt Q07617 (Q07617 whole entry, looked up): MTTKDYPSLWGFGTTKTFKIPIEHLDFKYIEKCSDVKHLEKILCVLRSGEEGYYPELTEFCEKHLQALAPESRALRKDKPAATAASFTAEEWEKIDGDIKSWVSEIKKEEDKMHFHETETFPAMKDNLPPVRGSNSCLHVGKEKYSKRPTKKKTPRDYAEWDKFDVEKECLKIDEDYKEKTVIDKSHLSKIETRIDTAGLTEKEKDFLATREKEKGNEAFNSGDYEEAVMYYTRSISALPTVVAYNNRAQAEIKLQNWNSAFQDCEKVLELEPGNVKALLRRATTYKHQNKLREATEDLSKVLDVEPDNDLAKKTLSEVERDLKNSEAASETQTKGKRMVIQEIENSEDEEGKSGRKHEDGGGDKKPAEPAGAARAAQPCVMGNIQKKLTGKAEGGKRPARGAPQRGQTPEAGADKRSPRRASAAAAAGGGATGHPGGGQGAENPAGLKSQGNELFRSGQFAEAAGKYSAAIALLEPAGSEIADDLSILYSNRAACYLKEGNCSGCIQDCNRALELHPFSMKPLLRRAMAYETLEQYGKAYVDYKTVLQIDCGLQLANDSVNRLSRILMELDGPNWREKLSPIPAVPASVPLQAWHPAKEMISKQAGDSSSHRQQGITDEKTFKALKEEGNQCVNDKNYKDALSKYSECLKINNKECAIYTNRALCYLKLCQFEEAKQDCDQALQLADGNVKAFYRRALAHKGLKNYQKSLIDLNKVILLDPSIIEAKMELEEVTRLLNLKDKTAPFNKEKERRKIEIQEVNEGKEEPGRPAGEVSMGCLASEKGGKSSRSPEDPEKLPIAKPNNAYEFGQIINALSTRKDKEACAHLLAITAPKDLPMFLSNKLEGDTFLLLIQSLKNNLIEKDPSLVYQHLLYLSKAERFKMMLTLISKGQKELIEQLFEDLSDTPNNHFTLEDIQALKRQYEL
Chain of UniProt B2RUZ4 (B2RUZ4 whole entry, looked up): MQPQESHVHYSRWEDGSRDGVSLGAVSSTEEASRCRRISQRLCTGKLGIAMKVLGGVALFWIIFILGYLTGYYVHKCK
Chain of UniProt O00161 (O00161 whole entry, looked up): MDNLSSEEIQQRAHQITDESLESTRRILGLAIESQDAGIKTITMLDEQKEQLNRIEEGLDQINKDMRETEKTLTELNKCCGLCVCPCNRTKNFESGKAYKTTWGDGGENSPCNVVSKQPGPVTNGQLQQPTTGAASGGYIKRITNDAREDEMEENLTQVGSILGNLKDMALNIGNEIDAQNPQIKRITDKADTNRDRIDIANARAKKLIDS
Chain of UniProt P35711 (P35711 whole entry, looked up): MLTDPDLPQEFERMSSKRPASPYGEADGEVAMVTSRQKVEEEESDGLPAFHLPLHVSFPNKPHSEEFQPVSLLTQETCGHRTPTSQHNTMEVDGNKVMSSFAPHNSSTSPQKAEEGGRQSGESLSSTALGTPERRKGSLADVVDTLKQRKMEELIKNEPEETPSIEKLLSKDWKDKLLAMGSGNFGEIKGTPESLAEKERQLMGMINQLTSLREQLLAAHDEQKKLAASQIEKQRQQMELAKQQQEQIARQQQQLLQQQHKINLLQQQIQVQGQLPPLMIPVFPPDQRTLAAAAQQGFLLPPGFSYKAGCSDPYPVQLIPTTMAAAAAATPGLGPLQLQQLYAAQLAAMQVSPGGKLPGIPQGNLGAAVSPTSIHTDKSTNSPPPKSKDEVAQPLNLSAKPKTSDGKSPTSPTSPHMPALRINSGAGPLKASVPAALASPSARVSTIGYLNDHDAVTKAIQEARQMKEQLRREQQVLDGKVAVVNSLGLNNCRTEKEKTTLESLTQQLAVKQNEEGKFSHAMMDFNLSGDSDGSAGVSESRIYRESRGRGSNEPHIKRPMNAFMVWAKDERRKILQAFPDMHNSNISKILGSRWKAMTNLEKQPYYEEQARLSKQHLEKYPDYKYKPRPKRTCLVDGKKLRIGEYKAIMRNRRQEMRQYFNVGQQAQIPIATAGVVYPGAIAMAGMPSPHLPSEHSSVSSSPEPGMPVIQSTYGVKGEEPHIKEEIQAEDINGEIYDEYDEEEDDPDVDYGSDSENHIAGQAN
Chain of UniProt Q15506 (Q15506 whole entry, looked up): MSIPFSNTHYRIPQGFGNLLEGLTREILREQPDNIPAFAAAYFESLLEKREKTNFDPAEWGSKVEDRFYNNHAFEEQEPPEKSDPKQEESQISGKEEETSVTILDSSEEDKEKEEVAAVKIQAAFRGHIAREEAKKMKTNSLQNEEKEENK
Chain of UniProt Q9UL54 (Q9UL54 whole entry, looked up): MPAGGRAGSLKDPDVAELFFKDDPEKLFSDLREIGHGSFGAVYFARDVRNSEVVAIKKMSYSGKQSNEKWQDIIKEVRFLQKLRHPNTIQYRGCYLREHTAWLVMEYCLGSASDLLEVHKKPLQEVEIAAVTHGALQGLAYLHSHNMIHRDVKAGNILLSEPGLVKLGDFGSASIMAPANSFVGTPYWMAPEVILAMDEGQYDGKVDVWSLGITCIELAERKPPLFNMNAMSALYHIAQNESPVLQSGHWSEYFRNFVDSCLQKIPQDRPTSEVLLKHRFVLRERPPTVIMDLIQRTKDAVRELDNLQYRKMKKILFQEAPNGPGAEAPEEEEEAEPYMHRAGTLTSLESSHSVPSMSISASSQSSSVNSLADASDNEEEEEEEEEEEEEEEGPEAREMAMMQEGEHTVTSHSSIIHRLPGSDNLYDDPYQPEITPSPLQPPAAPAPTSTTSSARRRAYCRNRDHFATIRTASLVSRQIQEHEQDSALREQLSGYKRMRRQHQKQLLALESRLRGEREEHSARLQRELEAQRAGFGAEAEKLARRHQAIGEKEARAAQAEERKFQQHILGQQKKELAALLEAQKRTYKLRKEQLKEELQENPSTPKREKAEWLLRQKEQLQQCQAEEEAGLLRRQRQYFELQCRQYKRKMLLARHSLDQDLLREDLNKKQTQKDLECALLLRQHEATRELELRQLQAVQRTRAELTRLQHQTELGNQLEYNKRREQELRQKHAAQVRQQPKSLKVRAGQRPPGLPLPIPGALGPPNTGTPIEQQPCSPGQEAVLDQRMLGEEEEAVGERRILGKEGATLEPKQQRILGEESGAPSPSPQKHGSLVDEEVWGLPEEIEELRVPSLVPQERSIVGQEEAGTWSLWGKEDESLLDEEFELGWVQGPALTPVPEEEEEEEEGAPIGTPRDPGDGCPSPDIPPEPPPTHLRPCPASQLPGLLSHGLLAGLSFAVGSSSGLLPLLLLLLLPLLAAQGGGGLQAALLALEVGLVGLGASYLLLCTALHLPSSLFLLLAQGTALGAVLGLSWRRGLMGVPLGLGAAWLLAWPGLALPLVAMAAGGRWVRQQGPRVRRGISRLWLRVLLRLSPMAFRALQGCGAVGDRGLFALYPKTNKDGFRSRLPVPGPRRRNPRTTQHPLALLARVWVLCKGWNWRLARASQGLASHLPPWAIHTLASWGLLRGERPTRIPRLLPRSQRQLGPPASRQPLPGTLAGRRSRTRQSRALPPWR
Chain of UniProt O75182 (O75182 whole entry, looked up): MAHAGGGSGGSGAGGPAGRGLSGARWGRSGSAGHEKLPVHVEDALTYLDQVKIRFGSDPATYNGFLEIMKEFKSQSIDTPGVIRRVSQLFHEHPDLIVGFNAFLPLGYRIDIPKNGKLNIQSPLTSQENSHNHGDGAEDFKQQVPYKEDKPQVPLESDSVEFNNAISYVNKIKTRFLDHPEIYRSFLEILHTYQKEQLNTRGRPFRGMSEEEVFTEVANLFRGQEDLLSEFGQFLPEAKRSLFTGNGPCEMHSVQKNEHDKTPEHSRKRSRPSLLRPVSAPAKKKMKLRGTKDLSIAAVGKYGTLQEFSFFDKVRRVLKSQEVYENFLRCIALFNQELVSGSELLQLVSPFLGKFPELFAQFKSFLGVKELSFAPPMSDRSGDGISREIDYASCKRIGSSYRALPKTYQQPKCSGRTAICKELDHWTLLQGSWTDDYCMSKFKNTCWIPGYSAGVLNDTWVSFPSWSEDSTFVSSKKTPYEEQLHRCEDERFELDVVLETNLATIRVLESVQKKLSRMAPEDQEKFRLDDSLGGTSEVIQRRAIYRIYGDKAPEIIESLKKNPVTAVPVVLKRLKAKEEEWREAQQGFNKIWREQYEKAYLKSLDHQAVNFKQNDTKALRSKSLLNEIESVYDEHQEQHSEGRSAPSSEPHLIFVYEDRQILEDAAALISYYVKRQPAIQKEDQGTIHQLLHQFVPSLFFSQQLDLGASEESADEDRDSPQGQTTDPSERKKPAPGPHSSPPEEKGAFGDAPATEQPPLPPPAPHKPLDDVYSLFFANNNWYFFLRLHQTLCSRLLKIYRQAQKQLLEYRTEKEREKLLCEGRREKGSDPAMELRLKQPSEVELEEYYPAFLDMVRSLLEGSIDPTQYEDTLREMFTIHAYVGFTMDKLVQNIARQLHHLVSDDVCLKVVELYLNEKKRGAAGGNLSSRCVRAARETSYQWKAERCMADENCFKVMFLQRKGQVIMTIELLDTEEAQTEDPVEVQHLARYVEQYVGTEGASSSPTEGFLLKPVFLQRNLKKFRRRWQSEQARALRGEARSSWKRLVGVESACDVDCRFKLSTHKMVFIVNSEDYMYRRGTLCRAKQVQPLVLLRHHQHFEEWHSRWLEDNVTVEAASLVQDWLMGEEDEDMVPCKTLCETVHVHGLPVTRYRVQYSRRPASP
Chain of UniProt O94768 (O94768 whole entry, looked up): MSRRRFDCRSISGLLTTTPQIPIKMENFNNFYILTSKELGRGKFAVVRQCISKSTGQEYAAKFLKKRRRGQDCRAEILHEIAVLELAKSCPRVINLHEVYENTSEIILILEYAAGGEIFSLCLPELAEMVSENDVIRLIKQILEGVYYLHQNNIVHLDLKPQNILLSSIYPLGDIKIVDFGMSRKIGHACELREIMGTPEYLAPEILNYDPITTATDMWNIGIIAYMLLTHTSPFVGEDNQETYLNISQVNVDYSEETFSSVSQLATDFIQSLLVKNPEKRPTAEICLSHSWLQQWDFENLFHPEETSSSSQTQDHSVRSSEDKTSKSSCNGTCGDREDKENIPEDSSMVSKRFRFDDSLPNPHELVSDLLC

Target | log2 fold change [1] | log2 fold change [2] | log2 fold change [3] | log2 fold change [4] | log2 fold change [5] | log2 fold change [6] | log2 fold change [7] | log2 fold change [8] | log2 fold change [9] | log2 fold change [10] | log2 fold change [11] | log2 fold change [12] | log2 fold change [13] | log2 fold change [14] | log2 fold change [15]
SKP2 (UniProt Q13309) | 0.047 | -0.044 | -0.004 | 0.003 | 0.045 | -0.193 | -0.035 | 0.295 | -0.015 | -0.044 | -0.07 | -0.203 | 0.012 | 0.009 | -0.103
SLC12A6 (UniProt Q9UHW9) | -0.004 | 0 | 0.024 | -0.066 | -0.003 | -0.013 | 0.012 | -0.001 | -0.022 | 0.026 | 0.009 | 0.15 | -0.045 | 0.003 | 0.013
SLU7 (UniProt O95391) | -0.052 | 0.045 | -0.025 | 0.047 | 0.013 | 0.244 | -0.029 | 0.086 | – | 0.016 | 0.208 | 0.012 | -0.037 | 0.046 | -0.024
SMARCA4 isoform 4 (UniProt P51532) | -0.244 | -0.219 | -0.037 | 0.037 | 0.035 | -0.081 | 0.239 | 0.16 | -0.042 | 0.05 | – | 0.166 | -0.198 | 0.119 | -0.083
SURF2 (UniProt Q15527) | -0.192 | -0.052 | -0.045 | 0.195 | -0.031 | -0.054 | 0.066 | -0.036 | 0.014 | – | -0.01 | – | – | 0.04 | 0.049
TAF1B (UniProt Q53T94) | -0.061 | -0.067 | -0.174 | -0.105 | 0.635 | -0.064 | -0.103 | 0.017 | 0.015 | – | 0.673 (active) | – | – | -0.044 | -0.026
SMAD2 (UniProt Q15796) | 0.025 | 0.116 | 0.006 | -0.059 | 0.011 | -0.012 | 0.055 | 0.038 | -0.015 | 0.042 | -0.025 | -0.752 (active) | -0.051 | 0.008 | -0.049
SIX5 (UniProt Q8N196) | 0.06 | -0.05 | 0.02 | 0.074 | -0.064 | -0.141 | 0.02 | 0.08 | 0.092 | -0.025 | – | 0.162 | -0.011 | -0.097 | –
SNX6, A0A0A0MRI2 | -0.021 | 0.009 | 0.003 | 0.03 | 0.027 | -0.003 | 0.007 | -0.015 | 0.016 | 0.016 | -0.005 | -0.325 (active) | 0.018 | 0.015 | 0.003
SRSF7 (UniProt Q16629) | -0.006 | -0.053 | 0.011 | -0.056 | -0.006 | 0.047 | 0.016 | -0.088 | 0.019 | 0.034 | 0.02 | 0.134 | -0.052 | -0.014 | -0.013
SLC26A6 (UniProt Q9BXS9) | 0.057 | 0.05 | -0.4 | 0.164 | -0.154 | 0.006 | 0.05 | 0.033 | 0.054 | -0.128 | 0.012 | 0.048 | 0.03 | 0.021 | -0.111
TAPT1 (UniProt Q6NXT6) | 0.009 | 0.012 | 0.013 | 0.03 | -0.118 | -0.053 | 0.017 | -0.032 | 0.011 | -0.001 | 0.023 | 0.09 | 0.007 | 0.023 | 0.001
STK17B (UniProt O94768) | -0.006 | -0.022 | -0.063 | -0.197 | 0.065 | -0.255 | -0.08 | 0.634 | – | -0.021 | – | -0.221 | 0.807 (active) | 0.052 | –
SNUPN (UniProt O95149) | -0.007 | -0.013 | – | 0.005 | – | 0.128 | -0.015 | 0.042 | -0.115 | -0.482 (active) | -0.076 | -0.037 | 0.142 | -0.043 | -0.066
SIN3B (UniProt O75182) | 1.42 (active) | -0.15 | – | 0.839 | – | -0.079 | 0.086 | 0.077 | – | – | 0.195 | – | – | 0.559 | -0.089
SLC35A3 isoform 2 (UniProt Q9Y2D2) | 0.02 | -0.001 | – | -0.049 | – | -0.241 | 0.069 | 0 | 0.019 | 0.056 | -0.022 | 0.091 | -0.07 | 0.019 | 0
STK38L (UniProt Q9Y2H1) | -0.08 | 0.68 (active) | -0.002 | -0.009 | 0.102 | -0.122 | 0.04 | 0.552 (active) | – | -0.046 | – | -0.162 | 0.184 | 0.022 | 0.043
SLC22A18 (UniProt Q96BI1) | – | – | – | – | – | -0.027 | – | -0.032 | 0.029 | 0.007 | -0.136 | -0.044 | 0.006 | 0.004 | 0.013

Target | log2 fold change [1] | log2 fold change [2] | log2 fold change [3] | log2 fold change [4] | log2 fold change [5] | log2 fold change [6] | log2 fold change [7] | log2 fold change [8] | log2 fold change [9] | log2 fold change [10] | log2 fold change [11] | log2 fold change [12] | log2 fold change [13] | log2 fold change [14] | log2 fold change [15]
SLC25A44 (UniProt Q96H78) | – | – | -0.539 (active) | – | -0.162 | -0.025 | – | 0.044 | 0.005 | 0.363 | 0.13 | 0.025 | -0.02 | -0.056 | -0.026
STK26 isoform 3 (UniProt Q9P289) | – | – | 0.181 | – | -0.028 | 0.093 | – | 0.203 | – | – | – | – | – | 0.014 | 0.116
SH3BP2 isoform 4 (UniProt P78314) | – | – | -0.027 | – | -0.107 | -0.111 | – | 0.019 | 0.141 | 0.048 | 0.08 | -0.27 | 0.092 | -0.017 | –
STAU1 isoform 3 (UniProt O95793) | -0.051 | -0.024 | – | -0.023 | – | -0.11 | 0.032 | 0.088 | – | -0.047 | – | -0.076 | -0.103 | -0.156 | –
SHB (UniProt Q15464) | – | – | 0.05 | – | 0.004 | 0.072 | – | -0.026 | -0.02 | -0.01 | – | -0.356 (active) | 0.117 | 0.044 | –
TARDBP (UniProt K7EN94) | – | – | – | – | – | – | – | – | – | – | 0.1 | – | – | – | -0.166
STK17A (UniProt Q9UEE5) | 0.076 | 0.188 | – | 0.249 | – | – | -0.387 | – | – | – | – | – | – | – | –
SOX5 (UniProt P35711) | – | – | -0.035 | – | -0.095 | 0.027 | – | -0.03 | -0.186 | -0.004 | -0.036 | -0.014 | 0.099 | -0.027 | -0.083
SNAP23 isoform 2 (UniProt O00161) | 0.011 | -0.041 | – | -0.054 | – | – | -0.016 | – | 0.046 | -0.116 | 0.146 | -0.85 (active) | -0.028 | – | -0.329
STN1 (UniProt Q9H668) | -0.149 | -0.071 | – | 0.034 | – | -0.104 | 0.005 | 0.156 | 0.032 | 0.02 | -0.03 | -0.2 | -0.111 | 0.126 | 0.049
SRGN (UniProt P10124) | – | – | 0.003 | – | -0.062 | -0.026 | – | 0 | 0 | -0.086 | -0.073 | 0.132 | -0.123 | -0.087 | -0.013
SZT2 (UniProt Q5T011) | -0.03 | 0.434 | 0.04 | 0.02 | -0.122 | – | -0.019 | – | -0.009 | -0.046 | – | 1.2 (active) | -0.081 | – | -0.1
SPAG1 (UniProt Q07617) | – | – | – | – | – | -0.037 | – | 0.007 | 0.164 | – | 0.227 | – | – | -0.061 | –
SLCO4A1 (UniProt Q96BD0) | -0.006 | 0.044 | – | 0.008 | – | – | 0.076 | – | – | – | – | – | – | – | –
SMIM1 (UniProt B2RUZ4) | 0.056 | 0.05 | – | 0.195 | – | 0.168 | 0.039 | -0.055 | -0.188 | -0.418 (active) | – | 0.177 | -0.076 | 0.12 | 0.042
SPA17 (UniProt Q15506) | – | – | -0.065 | – | -0.041 | 0.003 | – | -0.015 | 0.042 | – | 0.049 | – | – | 0.022 | -0.025
SPPL2A (UniProt Q8TCT8) | – | – | – | – | – | -0.21 | – | 0.046 | 0 | -0.072 | 0.407 | -0.106 | -0.069 | 0.047 | 0.141
TAOK2 isoform 2 (UniProt Q9UL54) | 0.109 | 0.013 | – | -0.01 | – | – | 0.031 | – | – | – | – | – | – | – | –
